Results reported in the supplement of paper PMC12819154, “High-throughput peptide-centric local stability assay extends protein–ligand identification to membrane proteins, tissues and bacteria” (Nature Structural & Molecular Biology, 2025).
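Further: lysate desalted by size exclusion to strip endogenous ATP, peptide intensities built from DIA-NN precursor signals, and peptides missing any value discarded before comparison.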

Sequence of UniProt P76010 (P76010 whole entry): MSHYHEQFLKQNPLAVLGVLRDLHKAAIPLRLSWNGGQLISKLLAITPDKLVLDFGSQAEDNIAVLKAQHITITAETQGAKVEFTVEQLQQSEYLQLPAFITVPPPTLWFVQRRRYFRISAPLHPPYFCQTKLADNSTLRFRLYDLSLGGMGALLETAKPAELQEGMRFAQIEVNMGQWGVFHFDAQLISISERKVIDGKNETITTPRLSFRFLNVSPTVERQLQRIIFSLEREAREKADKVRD
Sequence of UniProt P0ADM4 (P0ADM4 whole entry): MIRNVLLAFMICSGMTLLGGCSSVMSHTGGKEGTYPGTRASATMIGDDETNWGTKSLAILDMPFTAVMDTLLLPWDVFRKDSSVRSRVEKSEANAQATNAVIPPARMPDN
Sequence of UniProt P27241 (P27241 whole entry): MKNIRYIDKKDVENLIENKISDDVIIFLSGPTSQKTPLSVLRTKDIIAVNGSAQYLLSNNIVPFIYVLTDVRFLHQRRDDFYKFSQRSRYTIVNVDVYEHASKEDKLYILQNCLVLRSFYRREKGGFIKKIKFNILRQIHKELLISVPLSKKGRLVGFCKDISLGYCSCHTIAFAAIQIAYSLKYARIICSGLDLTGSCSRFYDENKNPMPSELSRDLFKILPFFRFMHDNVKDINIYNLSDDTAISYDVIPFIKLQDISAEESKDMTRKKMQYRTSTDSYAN
Sequence of UniProt P43672 (P43672 whole entry): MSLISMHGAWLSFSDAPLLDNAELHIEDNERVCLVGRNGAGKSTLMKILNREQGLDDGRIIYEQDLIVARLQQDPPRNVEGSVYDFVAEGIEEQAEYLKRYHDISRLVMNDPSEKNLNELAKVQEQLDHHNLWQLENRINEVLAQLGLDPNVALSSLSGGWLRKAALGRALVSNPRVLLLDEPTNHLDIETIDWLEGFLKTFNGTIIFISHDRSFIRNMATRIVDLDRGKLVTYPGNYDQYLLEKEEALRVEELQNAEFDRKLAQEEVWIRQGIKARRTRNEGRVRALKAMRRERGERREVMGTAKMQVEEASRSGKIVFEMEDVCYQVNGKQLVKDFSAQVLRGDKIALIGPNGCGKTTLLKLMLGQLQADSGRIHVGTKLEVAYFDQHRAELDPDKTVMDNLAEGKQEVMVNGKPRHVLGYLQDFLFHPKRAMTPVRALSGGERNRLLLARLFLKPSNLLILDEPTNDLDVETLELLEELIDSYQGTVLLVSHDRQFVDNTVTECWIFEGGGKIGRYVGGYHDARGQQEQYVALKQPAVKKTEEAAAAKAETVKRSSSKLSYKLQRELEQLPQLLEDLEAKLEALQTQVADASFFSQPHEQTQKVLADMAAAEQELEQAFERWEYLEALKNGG
Sequence of UniProt P25539 (P25539 whole entry): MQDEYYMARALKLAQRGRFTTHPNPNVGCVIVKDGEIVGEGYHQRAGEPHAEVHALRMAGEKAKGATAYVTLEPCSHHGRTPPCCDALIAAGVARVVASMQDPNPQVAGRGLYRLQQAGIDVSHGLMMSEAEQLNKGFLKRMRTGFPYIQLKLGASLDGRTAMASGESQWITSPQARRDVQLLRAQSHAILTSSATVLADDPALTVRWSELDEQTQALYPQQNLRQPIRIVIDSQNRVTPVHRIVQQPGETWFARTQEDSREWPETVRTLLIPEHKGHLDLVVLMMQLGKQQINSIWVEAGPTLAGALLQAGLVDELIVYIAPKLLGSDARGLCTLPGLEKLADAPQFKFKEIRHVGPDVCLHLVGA
Sequence of UniProt P26365 (P26365 whole entry): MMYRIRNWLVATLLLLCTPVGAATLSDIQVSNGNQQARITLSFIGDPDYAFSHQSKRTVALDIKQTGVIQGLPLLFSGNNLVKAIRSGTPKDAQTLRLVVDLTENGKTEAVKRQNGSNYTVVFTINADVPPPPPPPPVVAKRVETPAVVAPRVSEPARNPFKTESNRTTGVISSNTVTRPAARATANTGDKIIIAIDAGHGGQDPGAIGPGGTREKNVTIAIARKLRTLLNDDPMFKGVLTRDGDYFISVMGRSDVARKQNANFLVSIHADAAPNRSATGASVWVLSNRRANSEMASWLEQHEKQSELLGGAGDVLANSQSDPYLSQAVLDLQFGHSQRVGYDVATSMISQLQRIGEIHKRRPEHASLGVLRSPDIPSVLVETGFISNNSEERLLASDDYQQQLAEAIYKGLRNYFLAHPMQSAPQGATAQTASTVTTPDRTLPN
Sequence of UniProt P64602 (P64602 whole entry): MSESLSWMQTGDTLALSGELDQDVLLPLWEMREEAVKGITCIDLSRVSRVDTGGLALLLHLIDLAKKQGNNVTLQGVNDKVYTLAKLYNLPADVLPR
Sequence of UniProt P46889 (P46889 whole entry): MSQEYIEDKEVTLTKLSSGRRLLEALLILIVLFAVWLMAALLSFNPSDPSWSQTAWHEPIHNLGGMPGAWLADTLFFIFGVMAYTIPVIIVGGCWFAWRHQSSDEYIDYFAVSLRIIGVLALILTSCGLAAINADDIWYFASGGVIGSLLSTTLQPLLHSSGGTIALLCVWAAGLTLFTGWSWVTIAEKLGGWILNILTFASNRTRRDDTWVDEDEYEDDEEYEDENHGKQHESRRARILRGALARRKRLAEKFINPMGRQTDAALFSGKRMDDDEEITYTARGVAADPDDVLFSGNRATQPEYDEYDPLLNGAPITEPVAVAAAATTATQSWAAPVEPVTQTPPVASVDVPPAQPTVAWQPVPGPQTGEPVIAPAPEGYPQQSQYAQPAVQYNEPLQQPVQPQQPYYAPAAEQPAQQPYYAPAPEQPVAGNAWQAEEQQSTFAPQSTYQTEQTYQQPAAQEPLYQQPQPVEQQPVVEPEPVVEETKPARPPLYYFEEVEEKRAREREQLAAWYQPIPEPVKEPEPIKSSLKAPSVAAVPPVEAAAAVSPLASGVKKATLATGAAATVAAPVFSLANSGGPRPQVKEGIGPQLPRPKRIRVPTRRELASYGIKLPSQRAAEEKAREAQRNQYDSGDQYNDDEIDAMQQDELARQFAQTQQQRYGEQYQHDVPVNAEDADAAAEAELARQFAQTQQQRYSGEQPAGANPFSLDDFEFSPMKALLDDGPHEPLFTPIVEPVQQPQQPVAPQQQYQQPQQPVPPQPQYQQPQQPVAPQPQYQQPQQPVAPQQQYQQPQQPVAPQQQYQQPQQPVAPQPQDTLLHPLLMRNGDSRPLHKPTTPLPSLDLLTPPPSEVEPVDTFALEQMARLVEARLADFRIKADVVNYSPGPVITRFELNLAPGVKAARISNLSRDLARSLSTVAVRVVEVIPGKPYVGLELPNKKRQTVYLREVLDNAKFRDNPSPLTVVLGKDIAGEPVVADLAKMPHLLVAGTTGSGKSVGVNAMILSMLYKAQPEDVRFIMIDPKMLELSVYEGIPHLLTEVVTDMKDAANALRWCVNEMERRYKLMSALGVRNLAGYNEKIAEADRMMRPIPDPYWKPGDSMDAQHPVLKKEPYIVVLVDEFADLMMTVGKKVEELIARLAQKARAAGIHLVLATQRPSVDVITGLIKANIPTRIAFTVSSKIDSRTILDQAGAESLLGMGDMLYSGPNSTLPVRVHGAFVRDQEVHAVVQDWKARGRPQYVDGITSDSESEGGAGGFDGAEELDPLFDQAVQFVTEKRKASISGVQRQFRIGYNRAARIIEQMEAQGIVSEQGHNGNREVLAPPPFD
Sequence of UniProt P37177 (P37177 whole entry): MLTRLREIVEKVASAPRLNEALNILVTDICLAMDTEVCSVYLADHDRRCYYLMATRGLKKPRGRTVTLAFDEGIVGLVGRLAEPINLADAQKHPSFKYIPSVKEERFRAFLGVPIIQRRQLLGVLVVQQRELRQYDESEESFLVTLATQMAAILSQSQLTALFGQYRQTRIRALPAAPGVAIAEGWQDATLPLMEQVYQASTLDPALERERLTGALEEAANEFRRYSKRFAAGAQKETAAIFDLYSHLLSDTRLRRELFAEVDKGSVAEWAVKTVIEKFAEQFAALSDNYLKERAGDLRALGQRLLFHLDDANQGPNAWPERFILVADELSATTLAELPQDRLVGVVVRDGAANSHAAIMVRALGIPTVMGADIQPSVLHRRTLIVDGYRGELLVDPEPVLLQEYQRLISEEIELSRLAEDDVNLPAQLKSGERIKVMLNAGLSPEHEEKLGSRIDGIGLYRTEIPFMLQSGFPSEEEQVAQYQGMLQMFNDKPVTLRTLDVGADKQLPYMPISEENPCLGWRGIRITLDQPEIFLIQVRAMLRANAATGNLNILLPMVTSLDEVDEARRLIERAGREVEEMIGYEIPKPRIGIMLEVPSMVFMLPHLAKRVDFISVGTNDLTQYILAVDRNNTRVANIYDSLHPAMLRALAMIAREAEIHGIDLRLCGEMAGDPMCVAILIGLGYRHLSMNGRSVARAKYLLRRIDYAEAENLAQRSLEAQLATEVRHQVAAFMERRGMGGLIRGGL
Sequence of UniProt P39353 (P39353 whole entry): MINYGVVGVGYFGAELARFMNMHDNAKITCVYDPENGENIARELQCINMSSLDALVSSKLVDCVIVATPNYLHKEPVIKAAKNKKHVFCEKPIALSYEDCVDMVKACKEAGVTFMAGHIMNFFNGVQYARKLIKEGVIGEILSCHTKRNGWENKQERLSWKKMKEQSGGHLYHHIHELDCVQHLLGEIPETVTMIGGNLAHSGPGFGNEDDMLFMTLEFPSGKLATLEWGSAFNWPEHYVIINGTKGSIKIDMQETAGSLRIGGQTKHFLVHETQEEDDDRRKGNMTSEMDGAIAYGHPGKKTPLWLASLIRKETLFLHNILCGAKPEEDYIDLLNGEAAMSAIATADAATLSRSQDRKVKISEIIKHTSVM
Sequence of UniProt P00760 (P00760 whole entry): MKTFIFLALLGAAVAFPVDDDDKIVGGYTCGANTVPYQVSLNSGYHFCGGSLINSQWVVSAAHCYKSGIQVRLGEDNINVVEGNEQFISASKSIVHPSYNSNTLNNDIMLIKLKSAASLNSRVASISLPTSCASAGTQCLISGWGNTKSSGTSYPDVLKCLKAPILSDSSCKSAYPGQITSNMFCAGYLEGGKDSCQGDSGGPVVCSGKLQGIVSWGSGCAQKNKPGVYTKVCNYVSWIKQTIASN

The targets below were run with Nc1ncnc2c1ncn2[C@@H]1O[C@H](COP(=O)(O)OP(=O)(O)OP(=O)(O)O)[C@@H](O)[C@H]1O [adenosine 5'-triphosphate] (assay: log2 fold change of tryptic peptide abundance, ligand vs vehicle (limited proteolysis) (log2 ratio); higher = more trypsin-susceptible (destabilized)). Conditions: ligand concentration: 5 mM; sample: E. coli desalted lysate; replicate design: treated before aliquoting.
Protocol: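 HT-PELSA: desalted E. coli K-12 BW25113 lysate (with 12 mM MgCl2) incubated with 5 mM ATP (pH 7) or water for 30 min at 25 C, then a 4 min trypsin pulse at 22 C. Peptides were quantified by DIA-MS (4 replicates). Value is the peptide log2 fold change (treated/control); negative = stabilized. Scale: negative = ligand-stabilized region.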
In the case of “UniProt P30014 (peptide sequence: TAVLFCEIVNR, peptide start residue: 190)”, the log2 fold change is reported as -2.04. For “UniProt P27296 (peptide sequence: SIPHIIVTSATLR, peptide start residue: 451)”, the log2 fold change was -2.01. “UniProt P39353 (peptide sequence: EGVIGEILSCHTKR, peptide start residue: 135)” showed a log2 fold change of -0.665. Work on “UniProt P37327 (peptide sequence: AMAIHEHIR, peptide start residue: 37)” yielded a log2 fold change of -0.62. “UniProt P00760 (peptide sequence: LKSAASLNSR, peptide start residue: 113)” was tested, and the log2 fold change was 0.367. For “UniProt P37759 (peptide sequence: EQITYVADRPGHDRR, peptide start residue: 289)”, the log2 fold change was -0.709. For “UniProt P76556 (peptide sequence: IAFVGSVGAGK, peptide start residue: 4)”, the log2 fold change was -0.693. In the case of “UniProt P15043 (peptide sequence: FGKPFMALIR, peptide start residue: 591)”, the log2 fold change is reported as 0.672. For “UniProt P46889 (peptide sequence: FRDNPSPLTVVLGK, peptide start residue: 957)”, the log2 fold change was -1.51. With “UniProt P31808 (peptide sequence: TGMTFDAQPGR, peptide start residue: 236)” the log2 fold change was -0.533. Target “UniProt P64602 (peptide sequence: GITCIDLSR, peptide start residue: 38)” has a log2 fold change of 0.802. “UniProt P0ADM4 (peptide sequence: EGTYPGTR, peptide start residue: 32)” gave a log2 fold change of -0.36. In the case of “UniProt P00946 (peptide sequence: FEAKPANQLLTQPVK, peptide start residue: 293)”, the log2 fold change is reported as -0.633. Target “UniProt P37177 (peptide sequence: VANIYDSLHPAMLR, peptide start residue: 636)” has a log2 fold change of 0.572. Work on “UniProt P0A9J4 (peptide sequence: HTEIDYINGFLLRR, peptide start residue: 254)” yielded a log2 fold change of 0.895. Work on “UniProt P07862 (peptide sequence: AWTTLGCK, peptide start residue: 244)” yielded a log2 fold change of -0.633. In the case of “UniProt P76134 (peptide sequence: TMNSVQLTAQK, peptide start residue: 298)”, the log2 fold change is reported as -0.467. “UniProt P21865 (peptide sequence: AIEHFFR, peptide start residue: 205)” was tested, and the log2 fold change was 0.436. With “UniProt P76010 (peptide sequence: FLNVSPTVER, peptide start residue: 213)” the log2 fold change was -1.34. Target “UniProt P26365 (peptide sequence: SATGASVWVLSNR, peptide start residue: 277)” has a log2 fold change of -0.606. “UniProt P27241 (peptide sequence: YTIVNVDVYEHASKEDK, peptide start residue: 90)” gave a log2 fold change of -0.487. For “UniProt P43672 (peptide sequence: LMLGQLQADSGR, peptide start residue: 364)”, the log2 fold change was -0.906. Target “UniProt P25539 (peptide sequence: LADAPQFK, peptide start residue: 342)” has a log2 fold change of -0.381. “UniProt P21645 (peptide sequence: KTAALVMNIDDMSKR, peptide start residue: 315)” was tested, and the log2 fold change was -0.565. Target “UniProt P77735 (peptide sequence: LGMDYVDILQIHR, peptide start residue: 116)” has a log2 fold change of -0.843. “UniProt P00888 (peptide sequence: LLVVCGPCSIHDPETALEYARR, peptide start residue: 55)” gave a log2 fold change of 0.547.
